EBV LMP1 NFkB: reduces LMP1-driven NF-kappaB luciferase signal. LMP1-induced NF-kappaB luciferase reporter cells, luminescence. inhibition, % at 12.5 µM. hit rate 0.69% among 350,000. AID 504558; in the data active = inhibition above about 41%; inconclusive = no clear call, values can overlap the other calls
TRPM1 prom inh: MITF TRPM1 promoter inhibition in SK-MEL-5 cells. SK-MEL-5 TRPM1 promoter luciferase, 24 h. inhibition, % at 12.5 µM. hit rate 0.83% among 330,000. AID 488899;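 active = mean inhibition across replicates of 60% or more, whatever share of single replicates reaches that level; inconclusive = some that reach 60%, reason not given; inactive = mean inhibition across replicates below 60%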
MITF act: activators of MITF-driven TRPM1 promoter activity in SK-MEL-5 cells; SK-MEL-5 TRPM1-promoter luciferase, 24 h; % of positive control, neutral wells = 0; activation, % at 12.5 µM; hit rate 0.75% among 300,000;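 active = mean activation of at least 80% with every replicate also reaching 80%; inconclusive = mean reaches 80% but some replicate falls short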
Statin myotox sup: suppression of simvastatin myotoxicity. C2C12 myotubes + simvastatin, ATP luminescence, 48 h; scaled: DMSO 0, geranylgeraniol control 100. rescue of ATP level, % at 7.49 µM. hit rate 0.78% among 330,000. AID 602340;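 active = mean ATP rescue above about 67%, or every replicate alone reaching that limit, limit read from the data, passing the limit was not always enough; inconclusive = no clear call, values can overlap the other calls; inactive = mean under the limit and some replicate under it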;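 note: myotubes were challenged with 10 µM simvastatin during compound exposure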
Wnt bcat act: activators of Wnt/beta-catenin signaling; AID 743398; Wnt/beta-catenin reporter cell assay, activator, plate reader; hit rate 1.2% among 300,000; activation, % at 9.35 µM; in the data active = activation above about 30%, passing the limit was not always enough; inconclusive = no clear call, values can overlap the other calls
esBAF inh: blocks esBAF chromatin remodeling in mouse ES cells; AID 602393; reporter increase, % at 12.5 µM; hit rate 2% among 350,000; Bmi1-luciferase knock-in reporter, 24 h; 100% = twice the neutral-well signal; in the data active = activation above about 40%; inconclusive = no clear call, values can overlap the other calls;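 note: a rise in the Bmi1 reporter signal indicates esBAF inhibition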
Numbers stand for hits; . = inactive; ? = inconclusive; / = no result shown. In the library only some 4% were active in any assay of this set; here they are far more common.

SMILES | EBV LMP1 NFkB | TRPM1 prom inh | MITF act | Statin myotox sup | Wnt bcat act | esBAF inh
CC1CCCC(NC(=O)COC(=O)c2cc3ccccc3oc2=O)C1C (stereo unspecified) | . | . | . | . | . | 68.1
C[C@H](CO)N1C[C@H](C)[C@@H](CN(C)C(=O)c2ccccn2)Oc2ncc(-c3ccccc3)cc2C1=O | / | / | / | . | / | .
Cc1nc(-c2cc(-c3nc(-c4ccc(C(F)(F)F)cc4)no3)no2)cs1 | . | . | . | . | . | .
COc1ccc(Nc2ncnc3c2cnn3Cc2ccc(C)cc2)cc1 | . | . | . | 68 | . | .
Cn1cc(/C=C(\C#N)C(=O)Nc2ccccc2O)c2ccccc21 | . | . | . | . | / | 64
CC1CCC2(CC1)SCC(=O)N2c1ccccc1 (stereo unspecified) | . | . | . | . | / | .
O=C(Cc1ccccc1[N+](=O)[O-])N1CCN(S(=O)(=O)c2ccccc2)CC1 | . | . | . | / | . | /
Cc1cc(C)cc(Oc2coc3c(CN(C)C)c(O)ccc3c2=O)c1 | . | . | . | . | . | .
CC1CC(C)CN(C(=O)/C=C/c2ccc([N+](=O)[O-])s2)C1 (stereo unspecified) | . | 82 | . | / | . | /
CC(C)C[C@H](N)c1cn([C@@H](Cc2cc3ccccc3[nH]2)C(=O)N2CCNCC2)nn1 | . | . | . | . | . | .
C[C@@H]1CCCCO[C@@H](CN(C)C(=O)Nc2cccc3ccccc23)[C@@H](C)CN([C@H](C)CO)C(=O)c2cc(NS(=O)(=O)c3ccc(Cl)cc3)ccc2O1 | / | / | / | 94 | / | .
O=C(CNc1ccc(Br)cc1)c1ccc(Br)s1 | . | . | . | . | . | 58
CCOC(=O)c1[nH]c2ccc(OC)cc2c1NC(=S)N1CCN(C(=O)OCC)CC1 | . | . | . | . | . | .
CN(C)CCNC(=O)/C(=C/c1ccc(-c2ccc(Cl)cc2Cl)o1)NC(=O)c1ccccc1 | . | 95 | . | / | / | /
